Screening data: PubChem BioAssay, National Center for Advancing Translational Sciences (NCATS)
An excerpt weighted towards active compounds, which were near 2.8% of everything screened.
KCNH2 3.1 block = KCNH2 3.1 (human) potassium channel inhibition; U2OS KCNH2 3.1, thallium flux FluxOr; stronger effect = lower value; actives 0.95% (n = 340,000); AID 720553; activity change, % (tested at about 1.8 µM);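 active = maximum activity change below -70%; inconclusive = maximum activity change from -70% to -50%; inactive = maximum activity change above -50%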;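 also: thallium influx rate constant from kinetic fluorescence after stimulation buffer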
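Steps: virus added to U2OS suspension (4 h, RT, dark); medium with 10% FBS added, cells plated, 37 C overnight; FluxOr/Red40 loading buffer 45 min RT; stimulation buffer, 2 min kinetic read; rate constant normalized.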
hERG WT inh = inhibitors of human wildtype KCNH2 potassium channel. activity change, % at 1.84 µM. Q12809. actives 0.37% (n = 340,000). AID 720551. U2OS, BacMam KCNH2, thallium flux FluxOr; stronger effect = lower value;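 active = maximum activity change below -70%; inconclusive = maximum activity change between -70% and -50%; inactive = maximum activity change above -50%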
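U2OS cells transduced with wild-type KCNH2 virus are loaded with FluxOr dye for 45 min, and thallium flux is measured in kinetic reads before and after stimulation buffer. Rate constants are normalized to DMSO controls.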
GLS inhibitor = glutaminase GLS (human) inhibition; O94925; actives 0.21% (n = 410,000); GLS enzymatic activity, qHTS titration; AID 624170; Potency, µM (series often up to 45.5 µM), hits mostly inhibitors
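Coupled fluorescence readout: glutamate oxidase/HRP/Amplex Red detect glutamate formed by hKGA from L-glutamine (1 mM solution added). Buffer 45 mM KH2PO4 pH 8.2, 0.02% Tween-20; reads at t0 and 30 min RT.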
GLP1R cytotox = cytotoxicity counter-screen for GLP-1 receptor inverse agonists; Potency, µM (titrated, usually from 38.3 µM), usual class: inhibitors; HEK293 cAMP-luciferase reporter cells, luminescence, 24 h; AID 624418; actives 0.13% (n = 410,000);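 also: loss of luciferase light is scored as toxicity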
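Seeding density was 200 cells/uL; after overnight-length (12 h) culture, 23 nL compounds went on for 24 h at 37 °C. Readout used a luciferase detection reagent, luminescence taken after 12 min at room temperature.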
GLP-1R agonist = agonists of human GLP-1 receptor; HEK293 GLP-1R CRE-luciferase, luminescence, 4-6 h; cells express a hypersensitive GLP-1R form; Potency, µM (top dose mostly 45.6 µM), usual class: activators; actives 0.007% (n = 380,000); AID 624172
Target sequence (P43220 whole entry, looked up): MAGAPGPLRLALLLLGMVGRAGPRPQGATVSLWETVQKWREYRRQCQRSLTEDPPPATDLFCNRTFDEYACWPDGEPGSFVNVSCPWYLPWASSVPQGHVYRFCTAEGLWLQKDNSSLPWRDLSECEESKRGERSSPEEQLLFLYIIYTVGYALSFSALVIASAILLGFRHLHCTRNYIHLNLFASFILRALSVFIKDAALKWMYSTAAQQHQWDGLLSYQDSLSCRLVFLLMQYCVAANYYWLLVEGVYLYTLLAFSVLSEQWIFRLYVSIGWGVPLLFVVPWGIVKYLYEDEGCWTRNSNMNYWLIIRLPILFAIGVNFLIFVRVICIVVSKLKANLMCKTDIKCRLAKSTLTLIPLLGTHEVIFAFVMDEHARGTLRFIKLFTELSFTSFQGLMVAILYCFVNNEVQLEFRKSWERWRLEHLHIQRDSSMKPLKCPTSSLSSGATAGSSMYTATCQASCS
GLP-1R inv ag = inverse agonists of human GLP-1 receptor; P43220; HEK293 GLP-1R CRE-luciferase, luminescence, 24 h; GLP-1R form is constitutively active; Potency, µM (series often up to 38.3 µM), most hits filed as inhibitors; actives 1.6% (n = 410,000); AID 624417; also: nearly all actives have a fitted effect of over 55% in size
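Using stably transfected HEK293 (constitutively active GLP-1R, cAMP-luciferase reporter), compounds were incubated 24 hr and luciferase measured by luminescence.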
Large screens that a line does not name were inactive. Unless noted, calls follow the shape of the dose curve; as a rule, active = well fitted curve in the direction sought with a large enough effect; inconclusive = small, poorly fitted or top-dose-only effect, or another doubt; inactive = no such curve, though single readings can be large; an effect the other way counts as inactive or inconclusive.

N#C/C(=C\c1c(F)cccc1Cl)C(=O)NC1CC1	none
O=C1CC(O)(c2ccccc2)C(c2ccccc2)=C1c1ccccc1 (centres undefined)	GLP-1R inv ag 10µM
Cc1ccc(SCCCCN2CCOCC2)cc1	none
Cc1cc(/C=C\c2ccccc2)nc2ccccc12	KCNH2 3.1 block -189, GLP-1R inv ag inconclusive
Oc1cccc(/C=N/Nc2nn3cnnc3c3ccccc23)c1	KCNH2 3.1 block -113.9
COc1ccc2cc3cc(C(=O)N4CC(C)CC(C)C4)oc3nc2c1 (centres undefined)	GLP-1R inv ag inconclusive
Cc1cccc(C)c1OCC(=O)Nc1nc(-c2ccc(Br)cc2)ns1	none (no result: KCNH2 3.1 block, hERG WT inh, GLP-1R agonist)
COCCNC(=O)Cn1c(=O)n(CCCCCC(=O)NCc2ccccc2Cl)c(=O)c2sccc21	none (no result: KCNH2 3.1 block, hERG WT inh, GLP-1R agonist)
Cn1c(C(O)c2ccc(Br)cc2)nc(Cl)c1Cl (centres undefined)	GLP-1R inv ag inconclusive
O=c1c2ccccc2[nH]c2ccc(O)cc12	GLS inhibitor 5µM
COc1ccc(/C=C2\SC(=S)N(CCCC(=O)Nc3ccc(O)cc3)C2=O)cc1	GLP1R cytotox inconclusive, GLP-1R inv ag inconclusive
COc1ccc(NC(=O)CCCn2cnc3ccccc3c2=O)c(OC)c1	none
Cc1cc(C(=O)OC(C)C(=O)Nc2nc(-c3ccccc3)cs2)c(C)o1 (centres undefined)	GLP-1R inv ag 10µM
Cc1cccc(Cn2cc(C(=O)Nc3ccc(F)c(C(F)(F)F)c3)ccc2=O)c1	GLP-1R inv ag 10µM (no result: KCNH2 3.1 block, hERG WT inh, GLP-1R agonist)
CCCCCn1c(CCNC(=O)c2cccc(C)c2)nc2ccccc21	GLP-1R inv ag inconclusive (no result: KCNH2 3.1 block, hERG WT inh)
O=C(CN1C(=O)c2cccc3cccc1c23)Nc1ccccc1Br	none (no result: KCNH2 3.1 block, hERG WT inh)
O=C(NCc1ccccc1)C12CN(Cc3ccccc3)CC1C(c1ccc([N+](=O)[O-])cc1)=NO2 (centres undefined)	KCNH2 3.1 block -77, GLP-1R inv ag inconclusive
COc1cccc(CN2CCC(N(CCc3ccccc3)Cc3ccccc3)CC2)c1OC	KCNH2 3.1 block -91, GLP-1R inv ag 10µM
COc1cc(OC)cc(C(=O)Nc2ccc(Nc3ccccc3)cc2)c1	KCNH2 3.1 block -86, GLP-1R inv ag 11µM
O=C(Nc1ccc(F)cc1F)c1cc2c(=O)n3ccccc3nc2s1	none (no result: KCNH2 3.1 block, hERG WT inh, GLP-1R agonist)
COC(=O)Cn1ccc(-c2ccc(Cl)cc2)c(C#N)c1=O	KCNH2 3.1 block -114
CCc1ccccc1N/N=C(/C)c1c(O)cc(C)oc1=O	KCNH2 3.1 block inconclusive, GLS inhibitor 11µM
CC(=O)c1ccc(NC(=O)COc2ccccc2-c2nc(-c3ccc(C)cc3)no2)cc1	none (no result: KCNH2 3.1 block, hERG WT inh, GLP-1R agonist)
COC(=O)\C(C(C)=O)=C(/C=C/C=C/C=C/N(C)C)N(C)C	GLS inhibitor 11µM
O=C(Nc1cccc(C(=O)N2CCCc3ccccc32)c1)c1ccccc1	GLP1R cytotox inconclusive, GLP-1R inv ag inconclusive
Cc1ccc(C)c(N2CCN(CCCNC(=O)Cn3cccc3C(=O)c3ccccc3C)CC2)c1	KCNH2 3.1 block -84.4, hERG WT inh -75.0, GLP1R cytotox 10µM, GLP-1R inv ag inconclusive
COc1ccc(NC(=O)CC2C(=O)N(Cc3ccco3)C(=S)N2C(C)C)cc1 (centres undefined)	GLP-1R inv ag 10µM
O=C(NC1(C(F)(F)F)C(=O)Nc2c1c(=O)[nH]c(=O)n2-c1ccc(F)cc1)c1ccccc1 (centres undefined)	none (no result: KCNH2 3.1 block, hERG WT inh, GLP-1R agonist)
Cc1cccn2c(=O)cc(COc3cccc(NC(=O)c4cccc(Cl)c4)c3)nc12	none (no result: KCNH2 3.1 block, hERG WT inh, GLP-1R agonist)
O=C(CN1CCCCCC1)Nc1ccc(Oc2ccccc2)cc1	KCNH2 3.1 block -96, GLP-1R inv ag inconclusive
O=C(Nc1ccccc1)c1cccc(S(=O)(=O)Nc2ccccn2)c1	none
CCCn1c(=N)n(CC(=O)c2ccc([N+](=O)[O-])cc2)c2ccccc21	none
CCOc1cccc2sc(N(CCCN(C)C)C(=O)c3ccc(S(=O)(=O)N4CCc5ccccc5C4)cc3)nc12	GLP-1R inv ag inconclusive
CC(NC(=O)C(=O)N1CCCCC1)C(c1cccs1)N1CCN(c2ccccc2F)CC1 (centres undefined)	GLP-1R inv ag inconclusive
CC(C)OC(=O)CSc1nc(Cc2ccccc2)nc2ccccc12	GLP-1R inv ag 13µM
COc1ccc2cc(CNc3ccc(C)cc3)c(=O)n(CC(=O)Nc3ccc(C)cc3Cl)c2c1	GLS inhibitor 12.6µM (no result: KCNH2 3.1 block, hERG WT inh)
CCc1ccc(NCc2cc3cc4c(cc3n(CC(=O)Nc3cccc(OC)c3)c2=O)OCO4)cc1	GLS inhibitor 10µM (no result: KCNH2 3.1 block, hERG WT inh)
Cc1cccnc1NC(=S)NC(=O)c1oc2ccccc2c1C	GLP1R cytotox inconclusive, GLP-1R inv ag 4.47µM
COc1ccc(OCC(=O)Nc2ccc(S(=O)(=O)Nc3cc(C)nc(C)n3)cc2)cc1	none
O=C(NCc1nc(-c2ccc(C(F)(F)F)cc2)no1)Nc1ccc(OC(F)(F)F)cc1	GLP1R cytotox inconclusive, GLP-1R inv ag 2.8µM
COc1ccccc1OCC(=O)Nc1ncc(C)s1	none
CCn1c(CC2C(=O)N(C)c3ccccc32)nc2ccccc2c1=O (centres undefined)	none (no result: KCNH2 3.1 block, hERG WT inh, GLP-1R agonist)
COc1ccccc1C1CC(c2ccco2)=NN1c1ccccc1 (centres undefined)	GLP-1R inv ag 10µM
CNC(=O)C(=O)NCC1OCCN1S(=O)(=O)c1ccc(OC)c(OC)c1 (centres undefined)	none
O=C(Cc1ccc(Cl)cc1)Nc1ccc(CN2CCCCC2)cc1	KCNH2 3.1 block -70, GLP-1R inv ag inconclusive
Cc1cccc(NC(=O)c2cccc(N3CCCS3(=O)=O)c2)c1	none (no result: KCNH2 3.1 block, hERG WT inh, GLP-1R agonist)
COC(=O)c1cc2oc(C)cc2n1Cc1ccc(Br)cc1F	GLP-1R inv ag inconclusive (no result: KCNH2 3.1 block, hERG WT inh, GLP-1R agonist)
CCc1ccccc1NC(=O)CSc1nc2ccccc2nc1Cc1cccc(OC)c1	none (no result: KCNH2 3.1 block, hERG WT inh, GLP-1R agonist)
Cc1cc(C)c2nc(C)cc(Nc3ccc(C(=O)N(C)C)cc3)c2c1	GLP-1R inv ag inconclusive
CCN(CC)CCCN1CC(O)=C(c2nc3ccccc3s2)C1=N	GLP-1R inv ag 11µM
C(=N\Nc1nc2ccccc2[nH]1)/c1c[nH]c2ccccc12	GLS inhibitor 13µM, GLP1R cytotox inconclusive, GLP-1R inv ag inconclusive
COc1ccccc1CNC(=O)CSc1nc2nc(C)c(Cc3ccccc3Cl)c(C)n2n1	none (no result: KCNH2 3.1 block, hERG WT inh, GLP-1R agonist)
Cc1cc(Nc2cccc(Cl)c2)nc2ccc(NC(=O)c3cccc(N(C)C)c3)cc12	GLP-1R inv ag 5.62µM (no result: KCNH2 3.1 block, hERG WT inh)
COc1ccc(-c2nnc(SCC(=O)NCc3ccco3)o2)cc1	none
Cc1ccc(C)c(C(=O)c2c(N)c(-c3nc(-c4ccc5c(c4)OCO5)cs3)c3ccccn23)c1	none (no result: KCNH2 3.1 block, hERG WT inh, GLP-1R agonist)
COC(=O)c1ccc(-n2c(C)cc(C(=O)CSc3ccc(NC(C)=O)cc3)c2C)cc1	KCNH2 3.1 block -120, GLP-1R inv ag inconclusive
CCN(CC(O)COc1ccc(OCC(O)CN(CC)C2CCCCC2)cc1)C1CCCCC1 (centres undefined)	GLP-1R inv ag 2.24µM
